The record followed here is PubChem BioAssay (NCI).

Assay [1] in a line: NCI Yeast Anticancer Drug Screen. Data for the rad50 strain (AID 155).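 Note: 0% = growth of vehicle-only cultures of the same strain.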 As to conditions: S. cerevisiae rad50 strain growth inhibition; at 50.0 µM; hits give high values. Put shortly:
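Growth of the mutant yeast was measured after compound exposure and referenced to vehicle-treated cultures.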

Assay [2] in a line: NCI Yeast Anticancer Drug Screen. Data for the mec2-1 strain (AID 157). As to conditions: S. cerevisiae mec2-1 strain, at 50.0 µM, hits give high values. The method, boiled down:
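Test agents were screened against the mec2-1 yeast strain, with defined DNA repair or cell cycle alteration. Growth was scored as inhibition against vehicle-only controls.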

Assay [3] can be described thus: NCI Yeast Anticancer Drug Screen. Data for the sgs1 mgt1 strain (AID 161).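 Note: 0% = growth of cultures given vehicle only.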 The note with it: S. cerevisiae sgs1 mgt1 strain, at 50.0 µM, hits give high values. Put shortly: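 Inhibition of yeast growth, normalised to vehicle-treated controls, is reported for a strain bearing genetic alterations in DNA damage repair.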
Assay [4] in a line: NCI Yeast Anticancer Drug Screen. Data for the cln2 rad14 strain (AID 165).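 Note: 0% = growth equal to vehicle treated cultures.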 The note with it: S. cerevisiae cln2 rad14 strain, at 50.0 µM, hits give high values. The method, boiled down: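 Growth of compound-exposed yeast (cln2 rad14 genotype) measured and expressed as inhibition relative to vehicle.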
Assay [5] can be described thus: NCI Yeast Anticancer Drug Screen. Data for the bub3 strain (AID 167). The note with it: S. cerevisiae bub3 mutant strain, at 50.0 µM, hits give high values. Put shortly: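 Whole-cell yeast assay. The mutant strain was incubated with compounds, and growth inhibition was determined by comparison with vehicle-treated cells.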
Assay [6] is described as follows: NCI Yeast Anticancer Drug Screen. Data for the mlh1 rad18 strain (AID 175). The note with it: S. cerevisiae mlh1 rad18 strain growth inhibition; at 50.0 µM; hits give high values. The method, boiled down:
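In this whole-cell yeast screen, a strain with altered DNA damage repair is challenged with compound, and its growth is measured against matched vehicle-treated controls.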

Molecules are shown by their SMILES. Where “and” joins values, the source holds several entries; their conditions need not be identical. Equal entries are not always repeated. The panel holds about 79,000 compounds, 15% with a hit somewhere; the sample as a whole holds those more often. Values without a mark were called inactive. Calls of active or inactive are those of the source. Cut-off read from the data, not from the text of the source: active = growth inhibition above about 70%; inactive = the rest.

On to `CC1(C)C(=O)C=CC2(C)C3CCC4(C)C(O)CCC4(C)C3CCC12` (stereo unspecified), for which the growth inhibition in assay [1] is 9.6%; in assay [2], -10.2%; in assay [3] it was 7.2%; in assay [4], -30.1%; in assay [5], 13.8%; in assay [6] it was 20.1%.

For the compound `CC12CCC(O)CC1CCC1C2CCC2(C)C(C3=CC(=O)OC3)CCC12` (stereo unspecified), the growth inhibition in assay [1] is 7.05%; in assay [2] it was 18.4%; in assay [3], 30.6%; in assay [4], 12.1%; in assay [5] it was 12.1%; in assay [6], 42.5%.

In the case of `Cc1cc(N(CCCl)CCCl)ccc1C=Nc1ccccc1C(=O)O`, the growth inhibition is 27.4% in assay [1]; 3.9% in assay [2]; 28.4% in assay [3]; 16.1% in assay [4]; 2.65% in assay [5]; 29.1% in assay [6].

Consider `CN(C)CCc1ccccc1`, for which the growth inhibition in assay [1] is -15.1%; in assay [2] it was 2.35%; in assay [3], 13.9%; in assay [4], 20.8%; in assay [5], -2.3%; in assay [6] it was 11.1%.

For the compound `O=C(Cc1ccccc1)OCc1ccco1`, the growth inhibition in assay [1] is 6.9%; in assay [2], -23.9%; in assay [3], -30%; in assay [4] it was -41.5%; in assay [5] it was 13.4%; in assay [6], -4.7%.

As for `CCCCCCCC[As](=O)(O)CCCCCCCC`, the growth inhibition in assay [1] was -2.95%; in assay [2], -0.3%; in assay [3], 20.9%; in assay [4], -6.85%; in assay [5] it was -0.7%; in assay [6], -10.2%.

In the case of `Cn1c(=O)n(C)c(=O)n(C)c1=O`, the growth inhibition in assay [1] was 3.8%; in assay [2], 6.65%; in assay [3] it was -5.2%; in assay [4], -1.55%; in assay [5], 14.6%; in assay [6] it was -12.6%.

For the compound `CN(C)c1ccc(SC(Cl)(Cl)Cl)cc1`, the growth inhibition is -0.95% in assay [1]; -14.2% in assay [2]; -0.1% in assay [3]; -43.9% in assay [4]; 3.4% in assay [5]; -4.75% in assay [6].

Turning to `COc1ccc(N2CC=C(c3ccccc3)OP2(=O)N2CC2)cc1` (stereo unspecified), the growth inhibition in assay [1] is -20.4%; in assay [2] it was 25.9%; in assay [3], 5.9%; in assay [4], 18.2%; in assay [5], 0.95%; in assay [6], -7.7%.

As for `CCOP(=O)(CCBr)Oc1ccc([N+](=O)[O-])cc1` (stereo unspecified), the growth inhibition in assay [1] was -17.9%; in assay [2], 11.8%; in assay [3], -16.4%; in assay [4], -2.6%; in assay [5], 7.3%; in assay [6], -20%.

Turning to `CC1(C)N=C(N)N=C(N)N1c1ccc(CCc2ccc(S(=O)(=O)F)c(Cl)c2)c(Cl)c1`, the growth inhibition in assay [1] is 99.2% (active); in assay [2] it was 99.7% (active); in assay [3] it was 99.8% (active); in assay [4] it was 98.7% (active); in assay [5] it was 99.2% (active); in assay [6], 99.7% (active).

Take `CN1C2CCC1CC(=O)C2`: the growth inhibition in assay [1] is -14.6%; in assay [2], -48.2%; in assay [3], -32.6%; in assay [4], -8.35%; in assay [5], -29.9%; in assay [6], -27.4%.

Consider `Nc1cccc2scnc12` (tested in a mixture with another compound), for which the growth inhibition in assay [1] is -13.9%; in assay [2], 3.8%; in assay [3], 29.7%; in assay [4], -7.85%; in assay [5] it was -10.3%; in assay [6], 19.1%.

For the compound `CCOC(OCC)C(CC)[Se]c1ccccc1` (stereo unspecified), the growth inhibition was 4.45% in assay [1]; -9.6% in assay [2]; 13.4% in assay [3]; 0.6% in assay [4]; 2.7% in assay [5]; -7.9% in assay [6].

Consider `CCN1C(=O)C(=C/C=C/c2ccc([N+](=O)[O-])cc2)C(=O)N(CC)C1=S`, for which the growth inhibition was 8.55% in assay [1]; 9.95% in assay [2]; 19.1% in assay [3]; 19.9% in assay [4]; 18.6% in assay [5]; 18.1% in assay [6].

Regarding `CCCCCCCCCCCOP(=O)(OCC)OCC`, the growth inhibition in assay [1] was 99.5% (active); in assay [2] it was 99.8% (active); in assay [3] it was 99.8% (active); in assay [4], 99.5% (active); in assay [5] it was 99.7% (active); in assay [6], 99.7% (active).

Turning to `COc1ccc(CC(N)C(=O)O)cc1N(CCCl)CCCl` (stereo unspecified), the growth inhibition in assay [1] was -0.2% and -0.5%; in assay [2] it was -0.55% and -7.45%; in assay [3], -11.2% and -6.65%; in assay [4], -6.55% and -9.85%; in assay [5], 2.25% and 7.75%; in assay [6], -9.25% and -7.2%.

Turning to `CC(C)CCCCCc1ccc(OCCOc2ccc(C(=O)Nc3ccc(S(=O)(=O)F)cc3[N+](=O)[O-])cc2)cc1`, the growth inhibition was 42.1% in assay [1]; -8.75% in assay [2]; 26.2% in assay [3]; -11.7% in assay [4]; 0.5% in assay [5]; 9.85% in assay [6].

On to `CN(C)CCNC(=O)c1c([N+](=O)[O-])ccc(N(CCCl)CCCl)c1[N+](=O)[O-]`, for which the growth inhibition in assay [1] was 12.7%; in assay [2], -11.4%; in assay [3] it was -9.9%; in assay [4], -27.7%; in assay [5], 13.2%; in assay [6] it was -2.65%.

Turning to `C=CC(=O)OCCN(C)C`, the growth inhibition in assay [1] is 1.5%; in assay [2], -4.65%; in assay [3], -4.4%; in assay [4], -0.25%; in assay [5] it was 2.1%; in assay [6], 1.65%.

Turning to `CC1CN1c1nc(N2CC2C)nc(N2CC2C)n1` (stereo unspecified), the growth inhibition was -6.8% in assay [1]; 13.6% in assay [2]; -2.65% in assay [3]; -1.85% in assay [4]; -19.2% in assay [5]; -11.1% in assay [6].
